The campaign covered roughly 5,500 compounds. About 2,000 (36%) were called active. About 18% were inconclusive and are not listed. No stated cut-off is given here; in the data, active means normalized growth mostly below about 0.91 (no sharp cut-off); inconclusive means no clear call, values can overlap the other calls; inactive means mostly above about 0.92. Some of the results follow.
Test: chemical genetic growth profiling, strain panel (AID 1159580);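 further: tested at 20 µM; growth read once vehicle control cultures reached saturation at 30 °C; 1 = growth at the plate median or of vehicle wells; lower values mean less growth of the strain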
Conditions: growth OD

Measured: normalized growth

Fc1ccc([C@@H]2CCNC[C@H]2COc2ccc3c(c2)OCO3)cc1
inactive: S. cerevisiae deletion strains, locus YJR075W, strain HOC1, hits give low values 1.03 | S. cerevisiae deletion strains, locus YKL009W, strain mrt4, hits give low values 1.03 | S. cerevisiae deletion strains, locus YKL068W, hits give low values 1 | S. cerevisiae deletion strains, locus YKL085W, strain MDH1 (second series), hits give low values 0.991 | S. cerevisiae deletion strains, locus YKL085W, strain MDH1, hits give low values 0.991 | S. cerevisiae deletion strains, locus YKL160W, strain elf1, hits give low values 0.99 | S. cerevisiae deletion strains, locus YKL190W, strain CNB1, hits give low values 1.01 | S. cerevisiae deletion strains, locus YKR001C, strain vps1, hits give low values 1.02 | S. cerevisiae deletion strains, locus YKR026C, strain gcn3, hits give low values 1.01 | S. cerevisiae deletion strains, locus YKR091W, strain srl3, hits give low values 0.999 | S. cerevisiae deletion strains, locus YLL001W, strain dnm1, hits give low values 1 | S. cerevisiae deletion strains, locus YLL026W, hits give low values 0.998 | S. cerevisiae deletion strains, locus YLL041C, strain sdh2, hits give low values 1 | S. cerevisiae deletion strains, locus YLR027C, strain aat2, hits give low values 1 | S. cerevisiae deletion strains, locus YLR039C, strain RIC1, hits give low values 1.09 | S. cerevisiae deletion strains, locus YLR058C, strain SHM2, hits give low values 1.01 | S. cerevisiae deletion strains, locus YLR102C, strain apc9, hits give low values 1.02 | S. cerevisiae deletion strains, locus YLR113W, strain HOG1, hits give low values 0.995 | S. cerevisiae deletion strains, locus YLR221C, strain rsa3, hits give low values 1.01 | S. cerevisiae deletion strains, locus YLR258W, strain gsy2, hits give low values 1.01 | S. cerevisiae deletion strains, locus YLR262C, strain YPT6 (second series), hits give low values 1.08 | S. cerevisiae deletion strains, locus YLR262C, strain YPT6, hits give low values 1.09 | S. cerevisiae deletion strains, locus YLR268W, strain sec22, hits give low values 0.989 | S. cerevisiae deletion strains, locus YLR320W, strain mms22, hits give low values 0.984 | S. cerevisiae deletion strains, locus YLR330W, strain CHS5, hits give low values 1.01 | S. cerevisiae deletion strains, locus YLR342W, strain FKS1 (second series), hits give low values 1.06 | S. cerevisiae deletion strains, locus YLR342W, strain FKS1, hits give low values 0.996 | S. cerevisiae deletion strains, locus YLR357W, strain rsc2, hits give low values 0.998 | S. cerevisiae deletion strains, locus YLR370C, strain arc18, hits give low values 0.994 | S. cerevisiae deletion strains, locus YLR371W, strain rom2, hits give low values 1.01 | S. cerevisiae deletion strains, locus YLR384C, strain iki3, hits give low values 0.995 | S. cerevisiae deletion strains, locus YLR418C, strain cdc73, hits give low values 1.01 | S. cerevisiae deletion strains, locus YML016C, strain PPZ1, hits give low values 1.01 | S. cerevisiae deletion strains, locus YML032C, strain rad52, hits give low values 1.02 | S. cerevisiae deletion strains, locus YML120C, strain ndi1, hits give low values 0.991 | S. cerevisiae deletion strains, locus YML124C, strain tub3, hits give low values 1 | S. cerevisiae deletion strains, locus YMR058W, strain fet3, hits give low values 1 | S. cerevisiae deletion strains, locus YMR078C, strain ctf18, hits give low values 1.01 | S. cerevisiae deletion strains, locus YMR125W, strain sto1, hits give low values 0.999 | S. cerevisiae deletion strains, locus YMR129W, hits give low values 0.995 | S. cerevisiae deletion strains, locus YMR205C, strain PFK2, hits give low values 0.98 | S. cerevisiae deletion strains, locus YMR223W, strain ubp8, hits give low values 1.03 | S. cerevisiae deletion strains, locus YMR231W, strain pep5, hits give low values 1.01 | S. cerevisiae deletion strains, locus YMR263W, strain SAP30, hits give low values 1 | S. cerevisiae deletion strains, locus YMR307W, strain GAS1, hits give low values 1.13 | S. cerevisiae deletion strains, locus YNL067W, strain RPL9B, hits give low values 0.994 | S. cerevisiae deletion strains, locus YNL071W, strain lat1, hits give low values 1 | S. cerevisiae deletion strains, locus YNL128W, strain TEP1, hits give low values 1.02 | S. cerevisiae deletion strains, locus YNL153C, strain GIM3, hits give low values 0.979 | S. cerevisiae deletion strains, locus YNL183C, strain NPR1, hits give low values 1.01 | S. cerevisiae deletion strains, locus YNL209W, strain ssb2, hits give low values 1 | S. cerevisiae deletion strains, locus YNL233W, strain BNI4, hits give low values 1 | S. cerevisiae deletion strains, locus YNL248C, strain rpa49, hits give low values 1.02 | S. cerevisiae deletion strains, locus YNL250W, strain rad50, hits give low values 1 | S. cerevisiae deletion strains, locus YNL271C, strain bni1, hits give low values 1.02 | S. cerevisiae deletion strains, locus YNL298W, strain CLA4, hits give low values 1.01 | S. cerevisiae deletion strains, locus YNL307C, strain MCK1, hits give low values 1.03 | S. cerevisiae deletion strains, locus YNL322C, strain KRE1 (second series), hits give low values 1.01 | S. cerevisiae deletion strains, locus YNL322C, strain KRE1, hits give low values 1.01 | S. cerevisiae deletion strains, locus YNR049C, strain mso1, hits give low values 1 | S. cerevisiae deletion strains, locus YNR052C, strain pop2, hits give low values 1.02 | S. cerevisiae deletion strains, locus YOL006C, strain TOP1, hits give low values 1.06 | S. cerevisiae deletion strains, locus YOL012C, strain htz1 1.14 | S. cerevisiae deletion strains, locus YOL147C, strain pex11, hits give low values 1 | S. cerevisiae deletion strains, locus YOR001W, strain rrp6, hits give low values 0.983 | S. cerevisiae deletion strains, locus YOR061W, strain CKA2, hits give low values 1.01 | S. cerevisiae deletion strains, locus YOR069W, strain VPS5, hits give low values 1.01 | S. cerevisiae deletion strains, locus YOR070C, strain gyp1, hits give low values 1 | S. cerevisiae deletion strains, locus YOR080W, strain dia2, hits give low values 1 | S. cerevisiae deletion strains, locus YOR083W, strain WHI5, hits give low values 1.01 | S. cerevisiae deletion strains, locus YOR106W, strain vam3, hits give low values 1 | S. cerevisiae deletion strains, locus YOR136W, strain idh2, hits give low values 1.01 | S. cerevisiae deletion strains, locus YOR144C, strain elg1, hits give low values 1 | S. cerevisiae deletion strains, locus YOR184W, strain ser1, hits give low values 1.05 | S. cerevisiae deletion strains, locus YOR231W, strain MKK1, hits give low values 1.03 | S. cerevisiae deletion strains, locus YOR265W, strain rbl2, hits give low values 0.996 | S. cerevisiae deletion strains, locus YOR270C, strain vph1, hits give low values 0.905 | S. cerevisiae deletion strains, locus YOR290C, strain snf2, hits give low values 1.03 | S. cerevisiae deletion strains, locus YOR316C, strain cot1, hits give low values 1 | S. cerevisiae deletion strains, locus YPL051W, strain arl3, hits give low values 1 | S. cerevisiae deletion strains, locus YPL055C, strain LGE1, hits give low values 1.01 | S. cerevisiae deletion strains, locus YPL078C, strain atp4, hits give low values 1.01 | S. cerevisiae deletion strains, locus YPL106C, strain sse1, hits give low values 1.03 | S. cerevisiae deletion strains, locus YPL240C, strain hsp82, hits give low values 1.02 | S. cerevisiae deletion strains, locus YPL241C, strain CIN2, hits give low values 1.01 | S. cerevisiae deletion strains, locus YPL256C, strain CLN2, hits give low values 1.04 | S. cerevisiae deletion strains, locus YPR119W, strain clb2, hits give low values 1.01 | S. cerevisiae deletion strains, locus YPR141C, strain kar3, hits give low values 1 | S. cerevisiae deletion strains, locus YPR163C, strain tif3, hits give low values 1 | S. cerevisiae deletion strains, locus YPR167C, strain met16, hits give low values 1.01 | S. cerevisiae deletion strains, strain wtn01, hits give low values 0.998 | S. cerevisiae strains, strain wild type, hits give low values 1.02
